Laboratory results taken from PubChem BioAssay (EPA / NIEHS).
Several values for one entry are separate records, joined by “and”; a condition that tells them apart may be missing. Equal values may be shown once. Where a structure was tested more than once in an assay, its records may differ in their call. Activity calls are given as the source filed them. The calls were made as follows: active = hit-call score of the fitted dose curve at least 0.9, where 1 is the maximum; inactive = score below 0.9.

Assays:
[1] = ATG_PXRE_CIS: Attagene CIS-FACTORIAL HepG2 Assay for human Pregnane X Receptor Element (PXRE) (AID 2282957); conditions: HepG2 Attagene CIS-FACTORIAL PXRE reporter, mRNA; actives raise or lower the signal
Procedure, shortened: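 Bidirectional activity, baselined to DMSO, derived from reporter mRNA fluorescence (RT-PCR plus capillary electrophoresis) in HepG2 cells bearing cis-promoter reporter units, 24 h exposure.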

[2] = ATG_PPRE_CIS: Attagene CIS-FACTORIAL HepG2 Assay for human Peroxisome Proliferator-activated Response Element (PPRE) (AID 2282958); conditions: HepG2 PPRE cis-element reporter, Attagene transcription factor profiling; actives raise or lower the signal
Procedure, shortened: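 In this cell-based multiplex, a PPRE cis element drives a reporter sequence in transiently transfected HepG2 cells. Following 24 h treatment, labeled cDNA amplicons are sized and quantified by capillary electrophoresis, with DMSO defining baseline.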

[3] = ATG_RORE_CIS: Attagene CIS-FACTORIAL HepG2 Assay for human RAR-related Orphan Receptor Element (RORE) (AID 2282959); conditions: HepG2 Attagene cis-factorial RORE reporter, mRNA; actives raise or lower the signal
Procedure, shortened: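 Endogenous factor activity at a cis response element is read as reporter transcript levels in HepG2 cells, 24 h post-dose. Transcripts are quantified by RT-PCR with capillary electrophoresis, and data fitted in both directions against DMSO.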

[4] = ATG_Sox_CIS: Attagene CIS-FACTORIAL HepG2 Assay for human SRY-box transcription factor (SOX) (AID 2282960); conditions: HepG2 Attagene cis-factorial SOX reporter, mRNA; actives raise or lower the signal
Procedure, shortened: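 Measures mRNA induction of a SOX1-associated reporter in HepG2 after 24 h dosing. Fluorescently labelled RT-PCR fragments are separated by capillary electrophoresis, and gain or loss relative to DMSO control is fitted.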

[5] = target: Transcription factor Sp1 (Homo sapiens) (UniProt P08047); assay: ATG_Sp1_CIS: Attagene CIS-FACTORIAL HepG2 Assay for human Specificity Protein 1 (Sp1) (AID 2282961); conditions: HepG2 Sp1 cis-reporter transcription, actives raise or lower the signal
Procedure, shortened: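 Cells: HepG2, transiently transfected with cis-regulated multiplexed reporters. Exposure: 24 h. Detection: reporter transcripts amplified, fluorescently labeled, restriction-digested and sized by capillary electrophoresis. Analysis: bidirectional fit relative to DMSO.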

[6] = ATG_SREBP_CIS: Attagene CIS-FACTORIAL HepG2 Assay for human Sterol Regulatory Element Binding (SREBP) (AID 2282962); conditions: HepG2 Attagene cis-factorial SREBP reporter, mRNA; actives raise or lower the signal
Procedure, shortened: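 Endogenous factor activity is measured in HepG2 through multiplexed reporter units under cis-element control. Following a 24 h incubation, reporter transcripts are reverse-transcribed, PCR-amplified and sized by capillary electrophoresis; activity is fitted in both directions relative to DMSO.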

[7] = target: Signal transducer and activator of transcription 3 (Homo sapiens) (UniProt P40763); assay: ATG_STAT3_CIS: Attagene CIS-FACTORIAL HepG2 Assay for human Signal Transducer and Activator of Transcription 3 (STAT3) (AID 2282963); conditions: HepG2, Attagene cis-factorial STAT3 reporter transcription; actives raise or lower the signal
Procedure, shortened: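 HepG2, MRTU-transfected, 24 h dosing. RNA → RT → PCR → FAM label → HpaI → CE. Bidirectional fit vs DMSO.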

[8] = ATG_TA_CIS: Attagene CIS-FACTORIAL HepG2 Assay for human TA Basal Promoter (AID 2282964); conditions: HepG2 Attagene CIS-factorial TA basal promoter reporter; actives raise or lower the signal
Procedure, shortened: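 Transient MRTU transfection of HepG2 preceded 24 h compound exposure. Reporter mRNA levels were then read by RT-PCR with capillary electrophoresis, and this background-control endpoint was fitted bidirectionally to DMSO.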

[9] = ATG_TAL_CIS: Attagene CIS-FACTORIAL HepG2 Assay for human TAL Basal Promoter (AID 2282966); conditions: HepG2 Attagene cis-factorial TAL promoter reporter; actives raise or lower the signal;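 also: background control endpoint measuring basal TAL promoter reporter mRNA not a specific factor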
Procedure, shortened: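 Human hepatoma HepG2 cells, transfected with promoter-regulated reporter units, were treated 24 h. Reporter transcript levels, measured through RT-PCR and capillary electrophoresis, were fitted for gain or loss relative to DMSO.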

[10] = ATG_TCF_b_cat_CIS: Attagene CIS-FACTORIAL HepG2 Assay for human T-Cell-Factor with beta-catenin (TCF/b-cat) (AID 2282965); conditions: HepG2 TCF/beta-catenin cis-reporter transcription, actives raise or lower the signal
Procedure, shortened: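 In this cis-format system, transfected HepG2 cells report endogenous transcription factor activity. Readout after 24 h exposure is reporter transcript abundance from RT-PCR and capillary electrophoresis, analysed for gain or loss of signal versus DMSO.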

Measured: AC50

Sequence of Signal transducer and activator of transcription 3 (Homo sapiens) (P40763 whole entry, looked up): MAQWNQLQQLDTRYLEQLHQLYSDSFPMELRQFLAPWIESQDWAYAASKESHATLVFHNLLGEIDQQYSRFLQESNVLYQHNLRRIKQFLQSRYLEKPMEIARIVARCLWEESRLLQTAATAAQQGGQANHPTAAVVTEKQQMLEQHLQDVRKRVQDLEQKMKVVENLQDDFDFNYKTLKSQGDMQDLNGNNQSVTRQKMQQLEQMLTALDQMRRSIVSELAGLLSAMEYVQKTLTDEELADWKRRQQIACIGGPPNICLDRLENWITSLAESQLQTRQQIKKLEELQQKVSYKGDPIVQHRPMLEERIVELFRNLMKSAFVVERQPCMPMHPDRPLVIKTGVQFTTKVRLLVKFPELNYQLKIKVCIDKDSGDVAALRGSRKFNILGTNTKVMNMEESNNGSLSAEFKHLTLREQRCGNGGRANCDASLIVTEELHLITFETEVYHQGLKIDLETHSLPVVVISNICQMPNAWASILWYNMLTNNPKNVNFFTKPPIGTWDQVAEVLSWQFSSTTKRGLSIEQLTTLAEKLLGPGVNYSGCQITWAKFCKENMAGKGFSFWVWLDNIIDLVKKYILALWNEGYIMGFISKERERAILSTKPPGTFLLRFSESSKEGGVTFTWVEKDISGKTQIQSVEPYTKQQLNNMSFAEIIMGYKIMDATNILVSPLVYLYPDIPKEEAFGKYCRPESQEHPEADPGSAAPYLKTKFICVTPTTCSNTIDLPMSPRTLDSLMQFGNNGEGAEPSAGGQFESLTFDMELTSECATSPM
Sequence of Transcription factor Sp1 (Homo sapiens) (P08047 whole entry, looked up): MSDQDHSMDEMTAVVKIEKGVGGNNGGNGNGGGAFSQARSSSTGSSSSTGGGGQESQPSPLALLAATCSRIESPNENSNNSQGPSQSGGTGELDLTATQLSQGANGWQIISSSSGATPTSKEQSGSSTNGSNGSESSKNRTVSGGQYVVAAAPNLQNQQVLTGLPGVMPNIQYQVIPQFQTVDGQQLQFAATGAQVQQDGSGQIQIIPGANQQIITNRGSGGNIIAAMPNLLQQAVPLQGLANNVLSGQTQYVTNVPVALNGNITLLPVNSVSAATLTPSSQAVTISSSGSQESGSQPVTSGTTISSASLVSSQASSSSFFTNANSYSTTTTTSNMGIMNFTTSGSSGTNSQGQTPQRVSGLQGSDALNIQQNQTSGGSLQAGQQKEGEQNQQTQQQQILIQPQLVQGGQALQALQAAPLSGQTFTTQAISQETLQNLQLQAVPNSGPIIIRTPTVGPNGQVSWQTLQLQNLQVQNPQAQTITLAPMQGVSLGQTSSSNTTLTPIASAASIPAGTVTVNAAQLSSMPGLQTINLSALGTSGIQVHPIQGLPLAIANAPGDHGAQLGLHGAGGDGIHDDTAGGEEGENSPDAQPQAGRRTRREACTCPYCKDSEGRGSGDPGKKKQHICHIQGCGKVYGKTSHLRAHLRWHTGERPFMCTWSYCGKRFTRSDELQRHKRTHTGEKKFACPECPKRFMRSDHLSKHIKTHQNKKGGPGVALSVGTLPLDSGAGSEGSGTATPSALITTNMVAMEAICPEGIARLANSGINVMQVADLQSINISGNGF

Cc1cc(SC2=C(O)C[C@@](CCc3ccc(N)cc3)(C(C)C)OC2=O)c(C(C)(C)C)cc1CO
active: [1] 1.55 µM | [2] 57.6 µM | [5] 29.1 µM
inactive: [3] | [4] | [6] | [7] | [8] | [9]

CCCCCCCCCC[N+](C)(C)[O-]
active: [1] 79 µM
inactive: [2] | [3] | [4] | [5] | [6] | [8] | [10] | [9]

CC(=O)O[C@]1(C(C)=O)CC[C@H]2[C@@H]3C=C(Cl)C4=CC(=O)[C@@H]5C[C@@H]5[C@]4(C)[C@H]3CC[C@@]21C
inactive: [1] | [2] | [3] | [4] | [6] | [7] | [8] | [9]
active: [1] 184 µM and 142 µM and 61.5 µM | [4] 100 µM | [6] 29.5 µM and 52.1 µM and 34.3 µM | [8] 54.5 µM | [9] 47.7 µM

Oc1ccc(O)cc1
inactive: [1] | [3] | [4] | [6] | [7] | [8] | [9]
active: [2] 62.5 µM | [5] 29.1 µM

O=C1O[C@H]([C@H](O)CO)C(O)=C1O
inactive: [1] | [2] | [3] | [4] | [5] | [6] | [8] | [10] | [9]

C/C=C/C=C/C(=O)O
active: [1] 36.7 µM
inactive: [1] | [2] | [3] | [4] | [5] | [6] | [7] | [8] | [9]

O=C1CCCCC1
inactive: [1] | [2] | [3] | [4] | [5] | [6] | [7] | [8] | [9]

CC(N)=O
inactive: [1] | [3] | [4] | [5] | [6] | [7] | [8] | [10] | [9]
active: [1] 28.9 µM

CC1(C)C(=O)NC(=O)N1CO
active: [6] 150 µM
inactive: [1] | [2] | [3] | [4] | [5] | [8] | [10] | [9]

CC(C)NCC(O)c1ccc(O)c(O)c1 (stereo not drawn)
active: [1] 52.4 µM
inactive: [2] | [3] | [4] | [5] | [6] | [7] | [8] | [9]

O=C1c2c(O)cccc2Cc2cccc(O)c21
inactive: [1] | [2] | [3] | [4] | [6] | [7] | [8] | [9]

O=[Si]=O
inactive: [1] | [2] | [3] | [4] | [6] | [8] | [9]

CSc1ccc(Oc2ccc(S(N)(=O)=O)cc2CN(C)C)cc1C
inactive: [2] | [3] | [4] | [8] | [9]
active: [1] 9.66 µM | [6] 23.4 µM | [10] 55 µM

O=C(O)c1[nH]n(-c2ccc(S(=O)(=O)O)cc2)c(=O)c1N=Nc1ccc(S(=O)(=O)O)cc1
inactive: [2] | [3] | [4] | [6] | [7] | [8] | [9]
active: [1] 69.5 µM

O=Cc1ccccc1C=O
inactive: [1] | [2] | [3] | [4] | [6] | [8] | [9]

O=C(O)c1cccnc1
inactive: [1] | [2] | [3] | [4] | [6] | [8] | [9]

OCC(CO)n1cnc(-c2ccc(F)cc2)c1-c1ccnc(Oc2ccccc2)n1
active: [1] 7.89 µM | [2] 0.357 µM
inactive: [3] | [4] | [5] | [6] | [8] | [10] | [9]

O=C(O)CN(CC(=O)O)CC(=O)O
inactive: [1] | [2] | [3] | [4] | [5] | [6] | [8] | [9]

CCc1nc(N)nc(N)c1-c1ccc(Cl)cc1
inactive: [1] | [4] | [6] | [9]
active: [2] 26.8 µM | [3] 42.5 µM | [8] 100 µM | [10] 60.1 µM

CCCC[C@H]1CN(CC2CCOCC2)C(=O)OC12CCN(C1(C)CCN(C(=O)c3c(C)ncnc3C)CC1)CC2
inactive: [1] | [2] | [3] | [4] | [6] | [7] | [8] | [10] | [9]

O=C(NS(=O)(=O)/C=C/c1cccs1)c1ccc(F)cc1Br
inactive: [2] | [3] | [4] | [6] | [8] | [9]
active: [1] 13.7 µM | [10] 11.4 µM
